# Screening data deposited in PubChem BioAssay by NMMLSC.
# RPL19A TOR yeast = RPL19A-GFP expression modulators in yeast, primary screen, cell-based, S. cerevisiae, multiplex flow cytometry, MLPCN. S. cerevisiae RPL19A-GFP strain, 3 h; active compounds read low. percent response vs DMSO, % at 10 µM. 330,000 compounds, 0.3% hits. AID 2025, 2009;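 active means percent response vs DMSO below 50%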;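 further: median channel GFP fluorescence of the barcoded RPL19A-GFP strain; ratio of sample median GFP to plate DMSO average so 100% = DMSO; lower means less RPL19A-GFP as with rapamycin TOR inhibition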
# MEP2-GFP yeast = modulators of MEP2-GFP levels in yeast, primary screen, S. cerevisiae, multiplex flow cytometry, MLPCN library; S. cerevisiae MEP2-GFP strain, 3 h; 100% = DMSO control level; GFP response vs DMSO, % at 10 µM; 330,000 compounds, 0.51% hits; AID 2016, 2009;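 active means GFP response versus DMSO above a set limit, roughly screen mean plus 3 SD, cut at about 180% in these data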;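 further: median GFP fluorescence of the barcode-gated MEP2-GFP cells per well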
# LAP4 TOR yeast = modulators of LAP4-GFP expression in yeast, primary screen, S. cerevisiae, multiplex flow cytometry, MLPCN library; AID 2023, 2009; 3 h; median GFP as percent of DMSO wells; 320,000 compounds, 0.34% hits; GFP response vs DMSO, % at 10 µM;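 active means GFP response vs DMSO above a set limit, about the screen mean plus 3 SD, cut at about 150% in these data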
# AGP1 TOR yeast = modulators of AGP1-GFP expression in yeast TOR pathway, primary screen, cell-based, multiplex flow cytometry, S. cerevisiae, MLPCN library. GFP response vs DMSO, % at 10 µM. 3 h; GFP as percent of DMSO wells. 320,000 compounds, 0.02% hits;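 active means GFP response relative to DMSO above a set limit, near screen average plus 3 SD, cut at about 150% in these data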;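 further: median GFP channel fluorescence of the gated AGP1 strain per well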
# CIT2 TOR yeast = modulators of CIT2-GFP expression in yeast, primary screen, S. cerevisiae, GFP fusion, multiplex flow cytometry, MLPCN library; S. cerevisiae CIT2-GFP strain, 3 h; 100 means same as DMSO wells; GFP response vs DMSO, % at 10 µM; 320,000 compounds, 0.065% hits; AID 2029, 2009;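 active means GFP response relative to DMSO above a set limit, near the screen mean plus 3 SD, cut at about 150% in these data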;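 further: ratio of well median GFP fluorescence to mean of DMSO wells on the plate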
# LAP4 cherry2 = LAP4-GFP expression modulators in yeast, confirmation, cell-based, second cherry pick, flow cytometry. shares compounds with LAP4 TOR yeast. S. cerevisiae LAP4-GFP strain, 3 h. GFP response vs DMSO, % at 10 µM. 590 compounds, 20% hits. AID 2621, 2010;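 active means GFP signal as percent of the solvent control above about 150%, meaning raised reporter expression, limit read from the data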;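 further: ratio of well median GFP fluorescence to plate DMSO mean so 100% = DMSO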
# MEP2 cherry2 = modulators of MEP2-GFP levels in yeast, confirmation, S. cerevisiae, flow cytometry GFP, second cherry picks. shares compounds with LAP4 TOR yeast. S. cerevisiae MEP2-GFP strain, 3 h. GFP response vs DMSO, % at 10 µM. 590 compounds, 10% hits;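 active means GFP signal above 150% of the solvent control wells, that is a rise of more than half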;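 further: median channel GFP fluorescence of all gated yeast cells per well; ratio of median GFP to plate DMSO average so 100% = DMSO level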
# RPL19A-GFP pick2 = RPL19A-GFP modulators in TOR pathway yeast, confirmation, cell-based, S. cerevisiae, flow cytometry, second cherry pick; shares compounds with LAP4 TOR yeast; S. cerevisiae RPL19A-GFP strain, 3 h; active compounds read low; 100% means same as DMSO wells; GFP response vs DMSO, % at 10 µM; 590 compounds, 3% hits;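 active means under 65% GFP response relative to DMSO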;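 further: median GFP channel fluorescence per well over the all cells gate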
# CIT2-GFP pick2 = modulators of CIT2-GFP expression in yeast, confirmation, flow cytometry, second cherry pick, single plex; shares compounds with LAP4 TOR yeast; S. cerevisiae CIT2-GFP strain, 3 h; DMSO control wells read 100%; GFP response vs DMSO, % at 10 µM; 590 compounds, 8% hits; AID 2624, 2010;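 active means GFP response vs DMSO above about 150%, limit read from the data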;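 further: median green fluorescence per well over all gated yeast cells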
# AGP1-GFP pick2 = AGP1-GFP expression modulators, hit retest, confirmation, cell-based, flow cytometry, S. cerevisiae, cherry pick set 2; percent response vs DMSO, % at 10 µM; AID 2643, 2010; shares compounds with LAP4 TOR yeast; S. cerevisiae AGP1-GFP strain, 3 h; 590 tested, under 10 active;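 active means over 150 percent of DMSO response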;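 further: median GFP channel fluorescence over all cells without mother daughter split; sample median GFP divided by mean DMSO control so 100% equals DMSO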
# Yeast autofluor = compound autofluorescence in yeast s288c, dose response, artefact control for yeast TOR pathway GFP screen, s288c strain | 610 tested, under 10 active | AID 2757, 2010 | fluorescence change (kMESF span) at 33 µM | shares compounds with LAP4 TOR yeast | S. cerevisiae s288c, 520 nm autofluorescence, flow cytometry, 3 h; active compounds read high; zero means same as solvent-only cells;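 active means fluorescence span over the dose series, or activity score, above about 33, limit read from the data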
# Yeast autofl DR = autofluorescence of compounds in yeast s288c, dose response, artefact control for yeast TOR pathway GFP screen, primary hits, KU SAR, s288c parental. shares compounds with LAP4 TOR yeast. S. cerevisiae s288c parental, compound autofluorescence, flow cytometry, 3 h. fluorescence change (span) at 33 µM. 110 tested, under 10 active;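 active means fluorescence change span, or the activity score built from it, above 25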
# TORC1 bypass = wild-type yeast growth inhibition sparing TORC1 bypass cells, mechanism study for yeast TOR pathway GFP screen, BY4741 wild type, TORC1 bypass strain; shares compounds with LAP4 TOR yeast; S. cerevisiae BY4741 spot growth rating, 48-72 h; active compounds read low; growth rating (0-3) at 30 µM; 120 tested, under 10 active; AID 504456, 2011;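 active means growth rating at most 1 for wild type yeast while the TORC1 bypass strain still grows fully, rated 3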
# Active calls of the source: *; x = no result given; [ ] = dose if it differs, or a comment. Most compounds without a hit are left out; they make up all but 0.92% or so of the library.
SMILES,RPL19A TOR yeast,MEP2-GFP yeast,LAP4 TOR yeast,AGP1 TOR yeast,CIT2 TOR yeast,LAP4 cherry2,MEP2 cherry2,RPL19A-GFP pick2,CIT2-GFP pick2,AGP1-GFP pick2,others
O=c1c2cc(Cl)ccc2nc(-c2ccccc2Cl)n1O,59.9,94.9,113.0,75.8,75.2,105.2,97.8,100.4,87.6,104.4,
CCCCc1ccc(NC(=O)CC(C)=O)cc1,106.8,110.2,110.2,103.2,102.9,143.3,174.7*,107.5,151.6*,101.4,Yeast autofluor=0
COc1ccc(C(=O)NC(=S)NNC(=O)c2cnccn2)cc1,105.4,110.8,240.5*,87.3,90.0,x,x,x,x,x,Yeast autofluor=1.02;Yeast autofl DR=0.49;TORC1 bypass=3
COCCCC1CCN(C(=O)C2CCC(=O)N(Cc3cccc(F)c3)C2)CC1 (stereo unspecified),96.6,97.7,86.4,91.9,96.6,x,x,x,x,x,
O=S(=O)(/N=C(\c1ccccc1)N1CCOCC1)c1ccc(Cl)cc1,102.0,101.1,94.3,104.6,104.0,x,x,x,x,x,
COc1ccc(C=C2C(=O)c3ccccc3C2=O)cc1O,97.0,99.8,103.8,99.5,96.9,94.2,96.5,103.0,102.9,95.3,Yeast autofluor=0.3
O=C(NC(=S)NNC(=O)c1cnccn1)c1ccc(Cl)cc1,112.1,116.7,181.0*,109.0,102.0,x,x,x,x,x,Yeast autofluor=2.04
CCOc1ccccc1/C=C(\C#N)C(=O)NC1CC1,92.0,88.7,95.7,95.0,86.7,x,x,x,x,x,
CC(C)(C)c1ccc(C(=O)OCc2c(-c3ccccc3)ncc3ccccc23)cc1,90.8,87.2,88.2,85.4,87.1,x,x,x,x,x,
O=C(O)c1cccc(-n2cccc2/C=C\[N+](=O)[O-])c1,96.2,98.0,103.0,101.5,109.9,x,x,x,x,x,
Cc1ccc(Nc2ccc(-n3ccnc3)nn2)cc1C,53.2,156.5,96.6,30.3,79.5,103.2,103.1,100.6,100.1,96.7,
CCOC(=O)c1nn(-c2ccc(OCC)cc2)c2nc(-c3ccco3)c(C#N)c(=O)n12,64.3,129.6,96.1,81.9,100.0,97.1,104.8,100.2,102.9,103.2,
O=C(NCCOCCNC(=O)OCc1ccccc1)OCc1ccccc1,101.1,96.3,112.1,103.5,98.5,x,x,x,x,x,
CCCOCc1ccc(O)c2ncccc12,98.6,98.2,117.0,96.5,108.8,x,x,x,x,x,
Cc1cccc(CN2C(=O)/C(=C\c3ccc(C(=O)NCCCN4CCN(C)CC4)cc3)Oc3ccccc32)c1,90.8,90.5,163.9*,81.7,70.7,135.3,104.8,89.5,101.5,92.5,
O=c1o[nH]c(-c2ccccc2)c1-c1ccccc1,102.8,110.3,112.3,108.9,111.3,x,x,x,x,x,
COc1cc(N2C(=O)C=CC2=O)c(OC)cc1Cl,72.9,95.5,259.8*,68.2,59.8,x,x,x,x,x,Yeast autofluor=1.82
O=C1c2cccc3c([N+](=O)[O-])ccc(c23)C(=O)N1CCc1ccccn1,95.6,167.2,152.2*,87.6,123.0,x,x,x,x,x,Yeast autofluor=11.6
COc1ccc([C@@H]2CC=C(C(=O)O)CN2S(=O)(=O)c2ccc(C)cc2)cc1OC,100.7,97.9,143.0,94.2,114.0,x,x,x,x,x,
COc1ccc(NC(=O)CC(C)=O)c(OC)c1,x,x,x,x,x,100.2,92.6,100.8,104.3,98.3,
Cc1ccc(C2CC(=O)Oc3cc(O)ccc32)cc1 (stereo unspecified),74.7,96.7,179.9*,90.4,70.2,115.4,138.1,88.7,99.5,111.0,
CC(NC(=O)c1ccco1)C(=O)N1CCCCC1 (stereo unspecified),100.1,109.5,91.3,113.0,150.1*,100.0,103.2,100.7,99.5,98.2,
COC(=O)/C(=C/c1c[nH]c2ccccc12)[N+](=O)[O-],85.4,87.5,177.9*,89.1,86.3,x,x,x,x,x,Yeast autofluor=0.1
CC(=O)c1ccc(OCCCC(=O)N(CCC2=CCCCC2)c2c(N)n(Cc3ccccc3)c(=O)[nH]c2=O)cc1,86.3,84.2,85.2,89.5,88.5,x,x,x,x,x,
CC1CCC(C(C)C)C(OP(=O)(c2ccc(N(C)C)cc2)C(O)c2cccnc2)C1 (stereo unspecified),119.0,231.8*[may fluoresce green],149.8,112.5,233.5*[may fluoresce green],95.2,108.3,101.9,105.7,103.1,
O=C1C(Cl)=C(N2CCN(Cc3ccccc3)CC2)C(=O)N1c1ccccc1,94.2,98.2,90.2,95.7,94.4,x,x,x,x,x,Yeast autofluor=-0.1
CCOC(=O)/C=C/c1ccc2c(c1)S(=O)(=O)N(Cc1ccc(OC)cc1)[C@H]2CC(=O)OCC,98.4,96.1,115.0,88.0,87.8,x,x,x,x,x,
Cc1cc(Nc2cc(-c3ccccc3)nc(NCc3ccccc3)n2)n[nH]1,x,x,x,x,x,x,x,x,x,x,TORC1 bypass=3
N/C(=N\OC(=O)c1ccc(Cl)cc1Cl)c1ccccc1,92.8,118.0,256.6*,70.8,121.1,x,x,x,x,x,Yeast autofluor=1.7
O=C(O)CC(=O)Nc1cc(Cl)ccc1O,93.0,107.7,95.7,97.8,96.0,97.1,106.5,99.2,101.8,99.3,
